HT1080-NT tox = kills 2HG-producing HT-1080-NT fibrosarcoma cells | HT-1080-NT fibrosarcoma viability, CellTiter-Glo ATP luminescence, 48 h | Potency, µM (top dose mostly 46.1 µM), usual class: cytotoxic | 360,000 tested, 1.6% active | AID 686970;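 also: NT is the 2HG producing partner of a matched IDH1 knockdown line; nearly all actives have a fitted effect of over 55% in size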
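750 cells/well, RPMI + 5% FBS; 2 h settle, compound pin-transfer, 48 h at 37 degrees C. CellTiter-Glo 10 min RT, luminescence. Normalized to DMSO and media-only wells.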
TGFb SMAD3 inh = inhibitors of TGF-b signaling. HepG2 CAGA-GFP TGF-b/SMAD3 reporter, GFP fluorescence, 18 h; TGF-beta stimulated, 500 pg/mL final. Potency, µM (top dose mostly 46.1 µM), hits mostly inhibitors. 410,000 tested, 1.2% active. AID 588855; also: nearly all actives have a fitted effect of over 65% in size
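HEPG2 CAGA-GFP, 1000 cells/well; 2 h settle, 37 C; cpd via pin tool; TGF-b 500 pg/mL final; 18 h, 37 C; GFP imaging ex488/em500-530; %Activity normalised to -TGF-b and +DMSO controls; CRC fit, curve class.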
HT1080 IDH1KD tx = HT-1080 IDH1 knockdown cell toxicity (counter line) | HT-1080 IDH1 knockdown viability, ATP luminescence, 48 h | Potency, µM (top dose mostly 46.1 µM), most hits filed as cytotoxic | 360,000 tested, 2% active | AID 686971
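HT-1080-IDH1KD cells (IDH1 knocked down), 750/well in RPMI with 5% FBS, treated with compound 48 h at 37 degrees C. Viability by CellTiter-Glo luminescence, normalised to DMSO and no-cell wells; concentration-response curves classed.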
IL1B secr inh = inhibitors of inflammasome signaling (IL-1 beta secretion) | AID 743279 | THP-1 LPS/ATP IL-1B secretion, AlphaLISA, 16 h; hits give low values | 360,000 tested, 4.7% active | activity change, % at 57.5 µM; in the data active = activity change below about -50%; inconclusive = mostly about -30% to -49%
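Secreted IL-1B measured by AlphaLISA bead assay after 16 h compound exposure of THP-1 cells; compounds (final up to 57.5 uM) added 1 h before LPS (250 ng/mL) and ATP (1.25 mM) stimulation; lower signal means less secretion.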
Giardia killer = kills Giardia lamblia | Giardia lamblia trophozoite viability | activity change, % at 7.66 µM, hits read low | 340,000 tested, 0.15% active; in the data active = activity change below about -80%; inconclusive = between about -30% and that limit;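 also: parasites exposed to compound for two days anaerobically before the ATP read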
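Luminescent ATP signal served as the viability read-out, measured 15-30 min after adding ATP detection reagent to trophozoites that had been incubated with compounds for 48 hrs at 37 deg C anaerobically at 100 cells/well.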
HepG2 tox = kills HepG2 cells in TGF-b inhibitor counter-screen; HepG2 CAGA-GFP viability, ATP luminescence, 18 h; Potency, µM (series often up to 46.1 µM), hits mostly cytotoxic; 410,000 tested, 0.76% active; AID 588856
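HepG2 CAGA-GFP cells (1000/well, DMEM with 1% FBS) received compound, then TGF-beta at 500 pg/mL final, and were incubated 18 hours at 37 degrees C. Viability was read by CellTiter-Glo luminescence. Media-only wells were set as complete cell-killing and DMSO as no toxicity.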
Hits are given with their value; i = inactive; ? = inconclusive; nt = not tested or not shown; [ ] = dose if it differs, or a comment. Sampled rows, rich in hits. Any-hit rate of the full collection: about 6.5%. Unless noted, calls follow the shape of the dose curve; as a rule, active = well fitted curve in the direction sought with a large enough effect; inconclusive = small, poorly fitted or top-dose-only effect, or another doubt; inactive = no such curve, though single readings can be large; an effect the other way counts as inactive or inconclusive.

SMILES | HT1080-NT tox | TGFb SMAD3 inh | HT1080 IDH1KD tx | IL1B secr inh | Giardia killer | HepG2 tox
COCCNC(=O)c1ccc2c(Cl)c3c(nc2c1)CCC3 | i | i | i | i | i | i
COc1ccc([N+](=O)[O-])cc1NCc1ccccc1 | i | i | i | -88.9 | i | i
CS(=O)(=O)c1sc(C#N)c2c1C(=O)CC(c1ccccc1)C2 (stereo unspecified) | 6.5µM | ? | 23µM | -113 | i | i
Cc1ccc(NC(=O)CCCn2c(=O)c3cccn3c3ccccc32)c(Cl)c1 | nt | i | nt | nt | nt | i
CCN(c1ccccc1)S(=O)(=O)c1ccc(Cl)c(NC(=O)Nc2ccc(Cl)cc2C#N)c1 | i | ? | i | -53 | i | i
CCOC(=O)c1cc(C)n(CC2CCC(C(=O)Nc3cccc(C(C)=O)c3)CC2)c1C (stereo unspecified) | nt | 14µM | nt | nt | nt | i
c1ccc(CNc2ncnc3sccc23)cc1 | ? | i | ? | i | i | i
Cc1ccccc1-c1noc(N)c1C#N | ? | i | 10µM | i | i | i
Cc1cccc(NNC(=O)C2CCC2)c1 | 7.3µM | i | 7.3µM | i | i | i
O=S(=O)(CCN1C=CC(C(F)(F)F)=NCC1)c1ccc(F)cc1 | i | i | i | i | i | i
C=C(C)CNC(=S)N/N=C/C1=CCC2CC1C2(C)C (stereo unspecified) | i | ? | i | i | i | i
CN(C)c1oc(-c2ccccc2Cl)nc1P(=O)(c1ccccc1)c1ccccc1 | i | ? | i | -62.3 | i | i
O=C(NC1CCCCC1)C(CCc1ccccc1)N1CCOCC1 (stereo unspecified) | i | i | i | i | nt | i
N#Cc1c(Oc2ccc3ccccc3c2)sc(C(=O)c2ccccc2)c1N | i | i | i | -107 | i | i
Cc1ccc(NC(=O)CSC2=C(C#N)C(c3ccco3)C3=C(CC(C)(C)CC3=O)N2)cc1 (stereo unspecified) | i | ? | i | i | i | i
O=c1oc2ccc3ccccc3c2cc1-c1nnc(-c2ccccc2)o1 | i | i | i[9.24 µM] | -58 | i | i
CCCCC(CC)Cn1c(O)c(/C=C2\C=NN=C2c2ccccc2)sc1=S (stereo unspecified) | i | ? | i | -104 | i | i
COCCNC(=O)CSc1cn(CC(=O)N2CCCCCC2)c2ccccc12 | nt | ? | nt | nt | nt | i
O=C(NC(=S)Nc1ccc(NC(=O)c2ccccc2)cc1)c1ccc(F)cc1 | ? | i | i | i | i | i
O=C1CC(Sc2ncccn2)C(=O)N1c1ccccc1C(F)(F)F (stereo unspecified) | i | i | i | -80 | i | i
COc1ccc(O)c(-c2cc(-c3ccccc3[N+](=O)[O-])[nH]n2)c1 | i | i | i | i | i | i
Cc1ccc2sc(N(CCCN(C)C)C(=O)c3ccc(S(=O)(=O)N(C)C4CCCCC4)cc3)nc2c1C | i | ? | ? | ? | i | i
C[C@@H]1C2CC(C/C2=N\NC(=O)c2ccncc2)C1(C)C (stereo partly specified) | i | i | i | i | i | i
CCCCNC(=S)N(CCN(C)C)Cc1cc2cc3c(cc2[nH]c1=O)OCCO3 | i | i | i | -51.2 | i | i
COc1cccc(C(=O)NC(C)c2cccc3ccccc23)c1OC (stereo unspecified) | i | i | i | -65 | i | i
SMILES | HT1080-NT tox | TGFb SMAD3 inh | HT1080 IDH1KD tx | IL1B secr inh | Giardia killer | HepG2 tox
Cc1cc(Oc2ccccc2)nc(-c2ccccc2)n1 | i | i | i | i | i | i
Cc1cccc(NC(=O)CCCN2C(=O)C3CC=CCC3C2=O)c1 (stereo unspecified) | i | i | i | i | i | i
N=c1n(CC(=O)c2ccc(Br)cc2)c2ccccc2n1Cc1ccccc1 | i | 16µM | i | -101 | i | i
Oc1ccc(Nc2nc(NCC3CCCO3)c3ccccc3n2)cc1 (stereo unspecified) | 21µM | i | ? | -96 | i | i
Cc1cc(N2CCCCCC2)nc(-c2ccccc2O)n1 | i | i | i | i | i | i
CCOC(=O)/C=C/C(=O)Nc1ccc(S(=O)(=O)N2CCCCCC2)cc1 | i | i | ? | -88 | i | i
COc1ccc(-c2cc(-c3cc(C)ccc3O)[nH]n2)cc1 | 3.7µM | ? | ? | ? | i | i
COc1ccc(-c2[nH]nc3oc(=O)c(CCO)c(C)c23)cc1 | i | i | i | -84 | i | i
CCc1ccc(CN2CCC(n3nccc3NC(=O)c3ccc4c(c3)OCO4)CC2)cc1 | i | i | i | -56 | i | i
Clc1ccc(-c2nc3ccc(Br)cn3c2Cc2cccc(Cl)c2)cc1 | ? | ? | 15µM | i | nt | i
CCN(c1cccc2ccccc12)S(=O)(=O)c1cccs1 | i[9.24 µM] | ? | i | i | i | i
c1ccc(C(CN2CCCCC2)Oc2ccccn2)cc1 (stereo unspecified) | i | i | i | i | i | i
C(#Cc1ccccc1)C[N+]1(CC#Cc2cccc3ccccc23)CCCC1 | ? | ? | ? | -62 | i | i
Nc1nc2ccccc2n1CCOc1ccccc1Cl | ? | ? | ? | -80 | i | i
CCOC(=O)c1ccc(NC(=S)N(CCCN2CCCCC2)Cc2ccco2)cc1 | ? | 0.63µM | ? | -53 | i | i
COc1cc(-c2nnc(SCC(=O)Oc3ccccc3Cl)o2)cc(OC)c1OC | nt | i | nt | nt | nt | i
Cc1cccc(C(=O)N[C@H](C(=O)Nc2nnc(C3CC3)s2)C(C)C)c1 | i | i | i | i | i | i
CC(=O)Nc1ccccc1O | i | i | i | i | i | i

Source: PubChem
